Bioassay records from PubChem.
WRN inhibitor = qHTS for Inhibitors of WRN Helicase; Bifunctional 3'-5' exonuclease/ATP-dependent helicase WRN (Homo sapiens), Q14191; WRN helicase unwinding, fluorescent forked duplex, kinetic; Potency, µM (titrated, usually from 114 µM), inactives show top-dose activity change, negative = inhibition, actives largely listed as inhibitors; 0.46% of 360,000 active; AID 651768, 2012; further: on the % scale 0 is the no-effect control and ±100 the full control effect; nearly all actives have a fitted effect of over 55% in size
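WRN at 20 nM final was preincubated with compound for 15 min at room temperature; reaction started with 100 nM forked duplex oligonucleotide carrying fluorophore and quencher plus 2 mM ATP (final). Unwinding followed kinetically by red fluorescence (ex 525/em 598 nm).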
Pol iota inh = qHTS for Inhibitors of Polymerase Iota | DNA polymerase iota (Homo sapiens), Q9UNA4 | Pol iota fluorescent replication assay, 10 min | Potency, µM (doses to about 115 µM), inactives show at the top dose activity, negative = inhibition, most hits filed as inhibitors | 1% of 390,000 active
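Pol iota at 10 nM preincubated 15 min with compounds at room temperature; reaction started with fluorescent substrate, 50 nM final. Fluorescence read kinetically at 0 and 10 min; buffer-only wells as negative control.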
Pol kappa inh-1 = qHTS for Inhibitors of Polymerase Kappa | AID 588579, 2011 | Potency, µM (top dose mostly 107 µM), without a hit: at the top dose activity, negative = inhibition, hits mostly inhibitors | purified Pol kappa, fluorescent DNA synthesis assay, 10 min | 0.53% of 400,000 active; further: on the % scale 0 is the no-effect control and ±100 the full control effect
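Activity was followed as the change in fluorescence between reads at 0 and 10 min after starting the reaction with 50 nM substrate. Beforehand, 10 nM polymerase had been preincubated with compound for 15 min at room temperature.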
Pol eta inh-1 = qHTS for Inhibitors of Polymerase Eta. recombinant Pol eta, fluorescent DNA replication assay. AID 588591, 2011. DNA polymerase eta (Homo sapiens), Q9Y253. Potency, µM (series often up to 114 µM), without a hit: at the top dose activity change, negative = inhibition, most hits filed as inhibitors. 1.2% of 390,000 active; further: on the % scale 0 is the no-effect control and ±100 the full control effect
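Pol eta at 10 nM preincubated with compounds 15 min at room temperature; reaction started with fluorescent substrate (50 nM final) and read kinetically at 0 and 10 min.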
POLB inh = qHTS Assay for Inhibitors of DNA Polymerase Beta | P06746 | Pol beta primer extension/strand displacement, fluorescence kinetic | Potency, µM (series often up to 114 µM), without a hit: at the highest dose activity change, negative = inhibition, actives largely listed as inhibitors | 1.3% of 340,000 active; further: on the % scale 0 is the no-effect control and ±100 the full control effect
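Homogeneous kinetic assay of primer extension and strand displacement by 10 nM Pol beta, preincubated 15 min at room temperature with compound before 50 nM substrate (final) was added. Read at 0 and 10 min; four-parameter Hill fit.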
FEN1 inhibitor = qHTS Assay for the Inhibitors of Human Flap endonuclease 1 (FEN1); 0.35% of 390,000 active; Potency, µM (top dose mostly 114 µM), inactives show top-dose activity change, negative = inhibition, actives largely listed as inhibitors; Recombinant FEN1 flap cleavage, fluorescence, 15 min; P39748; further: on the % scale 0 is the no-effect control and ±100 the full control effect; nearly all actives have a fitted effect of over 65% in size
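Compounds are tested as a concentration series against 10 nM FEN1; after a 15 min room-temperature preincubation, 50 nM substrate starts cleavage, with plate reads at 0 and 15 min. Normalized responses are fitted by a Hill equation.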
Pol kappa inh-2 = qHTS for Inhibitors of Polymerase Kappa: Confirmatory Assay for Cherry-picked Compounds. Potency, µM, actives largely listed as inhibitors. shares compounds with Pol eta inh-1. 76% of 920 active. AID 720501, 2013. purified Pol-kappa, fluorescent strand-displacement substrate
Pol eta inh-2 = qHTS for Inhibitors of Polymerase Eta: Confirmatory Assay for Cherry-picked Compounds. shares compounds with Pol eta inh-1. 64% of 2,600 active. Potency, µM, most hits filed as inhibitors. Pol eta primer extension, TAMRA/BHQ fluorescence, 10 min
An asterisk follows results filed as active; ? = inconclusive; / = no result shown; [ ] = dose if it differs, or a comment. Most compounds without a hit are left out; they make up all but 2.4% or so of the library. The call rests on the fitted dose curve; in most records, active means well fitted curve in the direction sought with a large enough effect; inconclusive means small, poorly fitted or top-dose-only effect, or another doubt; inactive means no such curve, though single readings can be large; an effect the other way counts as inactive or inconclusive. Potency means the concentration at half of the fitted maximal effect.

SMILES | WRN inhibitor | Pol iota inh | Pol kappa inh-1 | Pol eta inh-1 | POLB inh | FEN1 inhibitor | Pol eta inh-2 | others
S=c1[nH]nc(-c2cc(-c3ccccc3)n[nH]2)n1/N=C/c1ccc(Br)s1 | -14%[11.6 µM] | 22µM* | ? | ? | 18µM* | ? | ? | Pol kappa inh-2=42*
CN(C)c1cccc(C(=O)OCC(=O)Nc2nccs2)c1 | -28%[57.1 µM] | ? | -15% | ? | 23% | 3% | ?
O=C(COC(=O)c1ccc(Br)o1)Nc1cccc(S(=O)(=O)N2CCOCC2)c1 | 5% | 5% | 0% | -22% | / | -21% | /
O=C(O)CN1C(=O)/C(=C\c2cccc(OCc3ccc(Cl)cc3Cl)c2)SC1=S | -15%[11.6 µM] | ? | -9% | 79µM* | 0% | ? | ? | Pol kappa inh-2=47*
COc1ccc(C(=O)Nc2ccc(-c3nnc4n3CCCCC4)cc2)cc1OC | / | ? | ? | 3% | 32µM* | -3% | / | Pol kappa inh-2=17*
CCc1ccc(-c2csc3ncn(CC(=O)NCc4ccco4)c(=O)c23)cc1 | -12% | 19% | 2% | -4% | -20% | -15% | /
COc1cc(NC(=O)Cn2c(-c3cncs3)nc3ccccc32)cc(OC)c1OC | 4% | -5% | -2% | -14% | -1% | -3% | /
COc1cc(/C=C2\C(=N)N3N=C(S(C)(=O)=O)SC3=NC2=O)cc(OC)c1OCCOc1ccccc1C | ? | ? | -9% | 25µM* | ? | -22% | ? | Pol kappa inh-2=?
CN(C)c1ccc(-c2nc(NCCc3cnc[nH]3)c3ccccc3n2)cc1 | / | / | -12%[60.1 µM] | / | / | / | /
Cc1cc(NC2=CC(=O)C(=O)c3ccccc32)no1 | 1%[11.6 µM] | ? | -12% | 22µM* | / | -16% | ?
Cc1ccc(NC(=O)Cn2c(O)c(N=NC(=O)c3cc([N+](=O)[O-])ccc3O)c3ccccc32)cc1 | / | / | / | / | -18% | / | /
COc1cc2ccc(=O)oc2c(OC)c1OC | / | / | -1%[60.1 µM] | / | / | / | /
Cc1cccc(OCC(=O)N/N=C/C=C/c2ccco2)c1 | -26%[57.1 µM] | ? | ? | ? | 35µM* | -7% | ?
O=C(COc1ccc(Cl)cc1)NCCc1csc(-c2cccc(F)c2)n1 | / | ? | -11%[60.1 µM] | -1% | -3% | 11% | /
CCNc1nc(NCC)n2c(SCC(=O)Nc3ccc(NC(C)=O)cc3)nnc2n1 | 0%[11.6 µM] | ? | ? | 40µM* | / | 1% | ?
O=C(COc1ccccc1)NCCSCc1ccco1 | -33%[57.1 µM] | ? | ? | 14µM* | ? | -3% | ?
O=C(/C=C/c1ccco1)Nc1cccc(NC(=O)/C=C/c2ccco2)n1 | -16%[11.6 µM] | 35µM* | -30% | 20µM* | 25µM* | 2% | ?
O=c1c2cc([N+](=O)[O-])cc([N+](=O)[O-])c2[nH]n1-c1ccccc1 | -19% | ? | -11% | ? | -8% | -11% | /
O=C(CSc1nc2ccccc2[nH]1)NC1CCCC1 | ? | ? | ? | 40µM* | 14µM* | -4% | ?
